Experimental data as given in PubChem BioAssay (NCI).
Compounds without any hit were thinned out: in the full panel of roughly 79,000, 15% have a hit. Calls of active or inactive are those of the source. Cut-off read from the data, not from the text of the source: active = growth inhibition above about 70%; inactive = the rest.

Assay: NCI Yeast Anticancer Drug Screen. Data for the mec2-1 strain (AID 157)
Conditions: S. cerevisiae mec2-1 strain, at 50.0 µM, stronger effect = higher value
Summary of the method: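 Using mec2-1 yeast: add compound, measure growth, express inhibition versus vehicle-treated cultures.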

For COC(=O)/C=C/C(=N/N(C)c1ccccc1)c1ccccc1, which growth inhibition is on record?
Its growth inhibition is -0.2% (inactive).

For CC(C)(C)OC(=O)NC(CCCCNC(=O)OCc1ccccc1)C(=O)NCCNc1ccc(NCCNC(=O)C(CCCCNC(=O)OCc2ccccc2)NC(=O)OC(C)(C)C)c2c1C(=O)c1ccccc1C2=O (stereo not given), which growth inhibition is on record?
Its growth inhibition is 0.1% (inactive).

With COc1ccc(N2C=Nn3c(nc4sc5c(c4c3=O)CCCC5)C2)cc1 as the molecule, how does the growth inhibition read?
The growth inhibition was 4.2% (inactive).

With Cc1sc2nc3n(c(=O)c2c1C)N=CN(c1ccc(F)cc1)C3 as the molecule, how does the growth inhibition read?
Its growth inhibition is -0.45% (inactive).

Which growth inhibition does the source give for N#CC(N)(C(=O)C(=O)NCCCNC(=O)C(=O)C(N)(C#N)c1ccc(Cl)cc1)c1ccc(Cl)cc1 (stereo not given) here?
The growth inhibition was -1.45% (inactive).

For CCOC(=O)C(=O)Nc1ccc2cc(OC)ccc2c1C#N, which growth inhibition is on record?
Its growth inhibition is 14.2% (inactive).

With CC(COc1ccc(Cl)cc1)OS(=O)(=O)CCCl (stereo not given) as the molecule, how does the growth inhibition read?
The growth inhibition was 13% (inactive).

Which growth inhibition does the source give for N#Cc1c(NC(=S)NC(=O)c2ccccc2)nc2c(c1-c1ccccc1)CCCC2 here?
The growth inhibition was 17.9% (inactive).

Which growth inhibition does the source give for C=CCCC1CC(OCC)OC(CCC=C)O1 (stereo not given) here?
The growth inhibition was 1.15% (inactive).

For CC1(C)CC(C)(OC(=O)c2ccccc2)N=N1 (stereo not given), which growth inhibition is on record?
Its growth inhibition is -11.1% (inactive).

Which growth inhibition does the source give for CCCOC(=O)CCCC1=NC2=CC=CC3=NC(C)=NC(=N1)N23 here?
The growth inhibition was -3.4% (inactive).

For c1ccc(N=C2CCCCCC2)cc1, which growth inhibition is on record?
The growth inhibition was 14.2% (inactive).

With c1ccc2c(c1)OP1(=NP3(=NP4(=NP5(=N1)Oc1ccccc1-c1ccccc1O5)Oc1ccccc1-c1ccccc1O4)Oc1ccccc1-c1ccccc1O3)Oc1ccccc1-2 as the molecule, how does the growth inhibition read?
The growth inhibition was 6.3% (inactive).

Which growth inhibition does the source give for O=C(O)CCC(=O)c1ccc2c3c(cccc13)CC2 here?
The growth inhibition was 0.9% (inactive).

With CCc1ccc2c(c1)CCC(=O)O2 as the molecule, how does the growth inhibition read?
Its growth inhibition is -15.2% (inactive).

With CC(=O)OCC1OC(n2c(O)c(/C=C3\C=Nc4ccccc43)sc2=S)C(OC(C)=O)C(OC(C)=O)C1OC(C)=O (stereo not given) as the molecule, how does the growth inhibition read?
Its growth inhibition is -11.7% (inactive).

With O=c1cnn(C2OC(C(O)CO)C(O)C2O)c(=O)[nH]1 (stereo not given) as the molecule, how does the growth inhibition read?
The growth inhibition was -81.5% (inactive).

With COc1cc2c(cc1C1=NC(C)(C)CO1)OCO2 as the molecule, how does the growth inhibition read?
Its growth inhibition is -18.7% (inactive).

Which growth inhibition does the source give for CC(C)CCCC(C)[C@H]1CC[C@H]2[C@@H]3CC[C@H]4C[C@@H](CCC=C(c5cc(Cl)c(O)c(C(=O)OC(C)C)c5)c5cc(Cl)c(O)c(C(=O)OC(C)C)c5)CC[C@]4(C)[C@H]3CC[C@]12C (stereo not given in full) here?
The growth inhibition was 9.05% (inactive).

With CC(C)(C)NC(NC(C)(C)C)=C(C(Cl)=C(Cl)Cl)[N+](=O)[O-] as the molecule, how does the growth inhibition read?
Its growth inhibition is -9.55% (inactive).

With CNC(=O)NCCCC(NC(C)=O)C(=O)NCc1ccccc1 (stereo not given) as the molecule, how does the growth inhibition read?
Its growth inhibition is -16.7% (inactive).

Which growth inhibition does the source give for O=C(O)/C=C/C(=O)Nc1ccc2c(c1)-c1ccccc1C2=O here?
The growth inhibition was 14.4% (inactive).

Which growth inhibition does the source give for CCCCOc1cc2c(cc1C(C)c1ccccc1)OCO2 (stereo not given) here?
The growth inhibition was -3.95% (inactive).

Which growth inhibition does the source give for O=c1c2ccccc2ncn1C1OC(CO)C(O)C1O (stereo not given) here?
Its growth inhibition is -19.1% (inactive).

With CCOC1CCC(C(=O)CC)C(C#N)(C#N)C1(C#N)C#N (stereo not given) as the molecule, how does the growth inhibition read?
Its growth inhibition is 13.7% (inactive).

For COc1cc(C(=O)O)c(O)c(OC)c1OC, which growth inhibition is on record?
Its growth inhibition is 0.9% (inactive).

Which growth inhibition does the source give for O=C(CCl)Nc1cc(Cl)c(Cl)cc1Cl here?
The growth inhibition was 21.8% (inactive).

With CC(=O)OCC1OC(Cl)C(OC(=O)C(Cl)(Cl)Cl)C(OC(C)=O)C1OC(C)=O (stereo not given) as the molecule, how does the growth inhibition read?
Its growth inhibition is 0.2% (inactive).

For CC(C)C(C(=O)O)N1C(=O)c2ccccc2C1=O (stereo not given), which growth inhibition is on record?
The growth inhibition was -1.5% (inactive).

Which growth inhibition does the source give for O=C(COc1ccc(Cl)c(Cl)c1)Nc1ccc(C(=O)CCl)cc1 here?
The growth inhibition was 31.3% (inactive).

Which growth inhibition does the source give for CO[C@@]12CC(=O)/C(=C(O)\C=C\c3ccccc3)C(=O)[C@]1(OC)Cc1ccccc1O2 here?
Its growth inhibition is 31.9% (inactive).

With c1ccc(-c2nnc3nn4c(-c5ccccc5)cnnc4c3c2-c2ccccc2)cc1 as the molecule, how does the growth inhibition read?
Its growth inhibition is -10.3% (inactive).

For NC(=S)N/N=C1\C(=O)N(CCc2ccccc2)C(=O)C1C(=O)NCCc1ccccc1 (stereo not given), which growth inhibition is on record?
The growth inhibition was -27.7% (inactive).

With C=CCc1cc(OC)c2c(c1)C(OC)CC(c1ccc(OC)c(OC)c1)O2 (stereo not given) as the molecule, how does the growth inhibition read?
Its growth inhibition is -34.3% (inactive).

Which growth inhibition does the source give for Cc1ccc(CSC(=S)NNc2ccccc2)cc1C here?
The growth inhibition was -44.3% (inactive).

For Cc1ccc(S(=O)(=O)N2CCN(S(=O)(=O)c3ccc(C)cc3)CCN(S(=O)(=O)c3ccc(C)cc3)Cc3cc(Br)c(Br)cc3CN(S(=O)(=O)c3ccc(C)cc3)CC2)cc1, which growth inhibition is on record?
Its growth inhibition is -6.05% (inactive).

Which growth inhibition does the source give for CC(=O)Nc1cccc(N=NN(C)C)c1 here?
Its growth inhibition is 14.1% (inactive).

With COc1ccccc1-c1coc2c(ccc3oc(C(C)C)cc32)c1=O as the molecule, how does the growth inhibition read?
The growth inhibition was 20% (inactive).

With C1=C(N2CCOCC2)CCC(N2CCOCC2)=C1 as the molecule, how does the growth inhibition read?
The growth inhibition was 21.9% (inactive).

With O=C1C2CSCN2C(=O)C2CSCN12 (stereo not given) as the molecule, how does the growth inhibition read?
Its growth inhibition is 4.45% (inactive).

Assay: NCI Yeast Anticancer Drug Screen. Data for the sgs1 mgt1 strain (AID 161);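 note: 0% = growth of cultures given vehicle only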
Conditions: S. cerevisiae sgs1 mgt1 strain, at 50.0 µM, stronger effect = higher value
Summary of the method: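 Yeast cells carrying a defined DNA-repair defect were exposed to test compounds. Growth inhibition was measured relative to vehicle-treated controls.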

Which growth inhibition does the source give for COC(=O)/C=C/C(=N/N(C)c1ccccc1)c1ccccc1 here?
The growth inhibition was 2.75% (inactive).

Which growth inhibition does the source give for CC(C)(C)OC(=O)NC(CCCCNC(=O)OCc1ccccc1)C(=O)NCCNc1ccc(NCCNC(=O)C(CCCCNC(=O)OCc2ccccc2)NC(=O)OC(C)(C)C)c2c1C(=O)c1ccccc1C2=O (stereo not given) here?
The growth inhibition was -27.4% (inactive).

For COc1ccc(N2C=Nn3c(nc4sc5c(c4c3=O)CCCC5)C2)cc1, which growth inhibition is on record?
The growth inhibition was 0.35% (inactive).

With Cc1sc2nc3n(c(=O)c2c1C)N=CN(c1ccc(F)cc1)C3 as the molecule, how does the growth inhibition read?
Its growth inhibition is 8.85% (inactive).

With N#CC(N)(C(=O)C(=O)NCCCNC(=O)C(=O)C(N)(C#N)c1ccc(Cl)cc1)c1ccc(Cl)cc1 (stereo not given) as the molecule, how does the growth inhibition read?
The growth inhibition was -32.4% (inactive).

With CCOC(=O)C(=O)Nc1ccc2cc(OC)ccc2c1C#N as the molecule, how does the growth inhibition read?
Its growth inhibition is 14.8% (inactive).

With CC(COc1ccc(Cl)cc1)OS(=O)(=O)CCCl (stereo not given) as the molecule, how does the growth inhibition read?
The growth inhibition was -16.1% (inactive).

Which growth inhibition does the source give for N#Cc1c(NC(=S)NC(=O)c2ccccc2)nc2c(c1-c1ccccc1)CCCC2 here?
Its growth inhibition is 30.1% (inactive).

With C=CCCC1CC(OCC)OC(CCC=C)O1 (stereo not given) as the molecule, how does the growth inhibition read?
Its growth inhibition is 1.25% (inactive).

For CC1(C)CC(C)(OC(=O)c2ccccc2)N=N1 (stereo not given), which growth inhibition is on record?
The growth inhibition was 20.1% (inactive).

For CCCOC(=O)CCCC1=NC2=CC=CC3=NC(C)=NC(=N1)N23, which growth inhibition is on record?
The growth inhibition was -7.45% (inactive).

Which growth inhibition does the source give for c1ccc(N=C2CCCCCC2)cc1 here?
The growth inhibition was -5.8% (inactive).

For c1ccc2c(c1)OP1(=NP3(=NP4(=NP5(=N1)Oc1ccccc1-c1ccccc1O5)Oc1ccccc1-c1ccccc1O4)Oc1ccccc1-c1ccccc1O3)Oc1ccccc1-2, which growth inhibition is on record?
Its growth inhibition is -30.5% (inactive).

Which growth inhibition does the source give for O=C(O)CCC(=O)c1ccc2c3c(cccc13)CC2 here?
The growth inhibition was 15.2% (inactive).

Which growth inhibition does the source give for CCc1ccc2c(c1)CCC(=O)O2 here?
The growth inhibition was -4.8% (inactive).

For CC(=O)OCC1OC(n2c(O)c(/C=C3\C=Nc4ccccc43)sc2=S)C(OC(C)=O)C(OC(C)=O)C1OC(C)=O (stereo not given), which growth inhibition is on record?
Its growth inhibition is -15.4% (inactive).

Which growth inhibition does the source give for O=c1cnn(C2OC(C(O)CO)C(O)C2O)c(=O)[nH]1 (stereo not given) here?
Its growth inhibition is -8.75% (inactive).

For COc1cc2c(cc1C1=NC(C)(C)CO1)OCO2, which growth inhibition is on record?
Its growth inhibition is -28.9% (inactive).

For CC(C)CCCC(C)[C@H]1CC[C@H]2[C@@H]3CC[C@H]4C[C@@H](CCC=C(c5cc(Cl)c(O)c(C(=O)OC(C)C)c5)c5cc(Cl)c(O)c(C(=O)OC(C)C)c5)CC[C@]4(C)[C@H]3CC[C@]12C (stereo not given in full), which growth inhibition is on record?
The growth inhibition was 23.1% (inactive).

Which growth inhibition does the source give for CC(C)(C)NC(NC(C)(C)C)=C(C(Cl)=C(Cl)Cl)[N+](=O)[O-] here?
Its growth inhibition is -6.15% (inactive).

For CNC(=O)NCCCC(NC(C)=O)C(=O)NCc1ccccc1 (stereo not given), which growth inhibition is on record?
Its growth inhibition is -16.2% (inactive).

With O=C(O)/C=C/C(=O)Nc1ccc2c(c1)-c1ccccc1C2=O as the molecule, how does the growth inhibition read?
The growth inhibition was 17.9% (inactive).

For CCCCOc1cc2c(cc1C(C)c1ccccc1)OCO2 (stereo not given), which growth inhibition is on record?
The growth inhibition was -4.05% (inactive).

For O=c1c2ccccc2ncn1C1OC(CO)C(O)C1O (stereo not given), which growth inhibition is on record?
The growth inhibition was -13.9% (inactive).

With CCOC1CCC(C(=O)CC)C(C#N)(C#N)C1(C#N)C#N (stereo not given) as the molecule, how does the growth inhibition read?
Its growth inhibition is 4.75% (inactive).

Which growth inhibition does the source give for COc1cc(C(=O)O)c(O)c(OC)c1OC here?
The growth inhibition was -8.4% (inactive).

For O=C(CCl)Nc1cc(Cl)c(Cl)cc1Cl, which growth inhibition is on record?
The growth inhibition was 58.1% (inactive).

Which growth inhibition does the source give for CC(=O)OCC1OC(Cl)C(OC(=O)C(Cl)(Cl)Cl)C(OC(C)=O)C1OC(C)=O (stereo not given) here?
Its growth inhibition is -13.6% (inactive).

With CC(C)C(C(=O)O)N1C(=O)c2ccccc2C1=O (stereo not given) as the molecule, how does the growth inhibition read?
The growth inhibition was -12.2% (inactive).

For O=C(COc1ccc(Cl)c(Cl)c1)Nc1ccc(C(=O)CCl)cc1, which growth inhibition is on record?
Its growth inhibition is 19.4% (inactive).

For CO[C@@]12CC(=O)/C(=C(O)\C=C\c3ccccc3)C(=O)[C@]1(OC)Cc1ccccc1O2, which growth inhibition is on record?
The growth inhibition was 33.6% (inactive).

For c1ccc(-c2nnc3nn4c(-c5ccccc5)cnnc4c3c2-c2ccccc2)cc1, which growth inhibition is on record?
Its growth inhibition is -14.8% (inactive).

With NC(=S)N/N=C1\C(=O)N(CCc2ccccc2)C(=O)C1C(=O)NCCc1ccccc1 (stereo not given) as the molecule, how does the growth inhibition read?
Its growth inhibition is -35.6% (inactive).

With C=CCc1cc(OC)c2c(c1)C(OC)CC(c1ccc(OC)c(OC)c1)O2 (stereo not given) as the molecule, how does the growth inhibition read?
Its growth inhibition is -6.05% (inactive).

For Cc1ccc(CSC(=S)NNc2ccccc2)cc1C, which growth inhibition is on record?
Its growth inhibition is -2.15% (inactive).

For Cc1ccc(S(=O)(=O)N2CCN(S(=O)(=O)c3ccc(C)cc3)CCN(S(=O)(=O)c3ccc(C)cc3)Cc3cc(Br)c(Br)cc3CN(S(=O)(=O)c3ccc(C)cc3)CC2)cc1, which growth inhibition is on record?
Its growth inhibition is -23.3% (inactive).

For CC(=O)Nc1cccc(N=NN(C)C)c1, which growth inhibition is on record?
The growth inhibition was 39% (inactive).

For COc1ccccc1-c1coc2c(ccc3oc(C(C)C)cc32)c1=O, which growth inhibition is on record?
Its growth inhibition is 3.25% (inactive).

With C1=C(N2CCOCC2)CCC(N2CCOCC2)=C1 as the molecule, how does the growth inhibition read?
The growth inhibition was 20.8% (inactive).

Which growth inhibition does the source give for O=C1C2CSCN2C(=O)C2CSCN12 (stereo not given) here?
The growth inhibition was 5.7% (inactive).
